The values that follow come from PubChem BioAssay (NCATS).

Molecules are shown by their SMILES. Several values for one entry are separate records, joined by “and”; a condition that tells them apart may be missing. Equal entries are not always repeated. Records with an inconclusive call do not appear. Activity calls are given as the source filed them. Unless noted, the call rests on the fitted dose curve.

The target in assay [1] is Peroxisome proliferator-activated receptor gamma (Homo sapiens) (UniProt P37231). As to the kind of experiment: qHTS assay for small molecule agonists of peroxisome proliferator-activated receptor gamma signaling (AID 588536; active means well fitted curve in the direction sought with a large enough effect in the signal ratio, with a control signal flat, not every such curve was filed as active; the % refers to the signal ratio;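 further: 0% = DMSO basal wells and 100% = rosiglitazone at 2 µM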). A digest of the protocol:
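HEK293 UAS-bla reporter line, 1% charcoal/dextran FBS; titration, 16 h, 37 C; CCF4 loading 2 h RT; fluorescence 460/530 nm. Normalized to rosiglitazone 2 uM = 100%, DMSO = 0%.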
(In general: qHTS replaces the single test concentration by a dilution series.)

The target is the same in assay [2]. As to the kind of experiment: qHTS assay for small molecule antagonists of peroxisome proliferator-activated receptor gamma signaling (AID 588537; active means well fitted inhibition curve with a large enough effect in the signal ratio, with a control signal flat, not every such curve was filed as active; the % refers to the signal ratio;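 further: reporter cells co-stimulated with 50 nM rosiglitazone agonist during compound treatment; % of control where 0% means no effect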). A digest of the protocol:
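Step one: plate 3000 HEK293 UAS-bla cells per well in medium with 1% stripped serum and hold 6-6.5 h at 37 C. Step two: add compound and 50 nM agonist for 16 h. Step three: CCF4 loading, fluorescence read.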

For assay [3], the target named is Vitamin D3 receptor (Homo sapiens) (UniProt P11473). As to the kind of experiment: qHTS assay for small molecule agonists of vitamin D receptor signaling (AID 588543).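 Further: 0% = DMSO basal and 100% = reference agonist control.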 The gist of the method: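 qHTS in agonist mode: compound titrations stimulate a VDR-driven β-lactamase reporter in HEK293T cells over 16 h at 37 °C. Response normalized to 50 nM 1α,25-dihydroxyvitamin D3 = 100%, DMSO = 0%; Hill fitting gives EC50 and maximal response.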

A short description of assay [4]: qHTS assay for small molecule agonists of retinoid X receptor alpha signaling (AID 588544). The settings on record: HEK293T RXRa-UAS-bla, beta-lactamase reporter, 18 h; 530 nm emission.
Assay [5] addresses Retinoic acid receptor RXR-alpha (Homo sapiens) (UniProt P19793). The assay is described as above.
Assay [6] concerns the target Thyroid hormone receptor beta (Homo sapiens) (UniProt P10828). As to the kind of experiment: qHTS assay for small molecule agonists of thyroid hormone receptor beta signaling (AID 588545). A digest of the protocol:
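In this cell-based screen, titrated compounds act on HEK 293 cells held in medium with 2% charcoal/dextran FBS, NEAA and pyruvate for 18 hrs at 37 C. Responses are expressed relative to T3 (10 nM) as 100% and basal DMSO as 0%.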

The nature of assay [7]: qHTS assay for small molecule antagonists of retinoid X receptor alpha signaling (AID 588546; active means well fitted inhibition curve with a large enough effect in the signal ratio, with a control signal flat, not every such curve was filed as active; the % refers to the signal ratio;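 further: cells stimulated with 9-cis-retinoic acid as agonist; on the % scale 0 is the no-effect control and ±100 the full control effect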). The settings on record: HEK293T RXRa-UAS-bla, beta-lactamase ratio, antagonist mode; measured here: W530 green channel, cytotoxicity proxy. The gist of the method:
(§1)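 Beta-lactamase reporter inhibition, read as CCF4 fluorescence ratio (ex 405, em 460/530 nm) after 2 h at RT. HEK293T UAS-bla cells, 2500/well, were stimulated with 9-cis-RA at 500 or 100 nM final alongside test compound for 18 h at 37 C.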

Assay [8] deals with Retinoic acid receptor RXR-alpha (Homo sapiens) (UniProt P19793). Described as above. The settings on record: HEK293T RXRa-UAS-bla, beta-lactamase ratio, antagonist mode. The gist of the method:
as §1

Assay [9] deals with Thyroid hormone receptor beta (Homo sapiens) (UniProt P10828). Nature of the assay: qHTS assay for small molecule antagonists of thyroid hormone receptor beta signaling (AID 588547; active means well fitted inhibition curve with a large enough effect in the signal ratio, with a control signal flat, not every such curve was filed as active; the % refers to the signal ratio;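 further: cells stimulated with 0.4 nM T3 agonist during compound exposure; series mostly up to about 77 µM; on the % scale 0 is the no-effect control and ±100 the full control effect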). The settings on record: TR-UAS-bla HEK293, beta-lactamase ratio, antagonist mode, 18 h. A digest of the protocol: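 TR-UAS-bla GripTite HEK293 cells in 2% charcoal/dextran FBS medium; compounds 0.59 nM to 92 uM with T3 at 0.4nM final, 18 h at 37 C. Beta-lactamase read by CCF4 fluorescence (460/530 nm); Hill fits gave IC50 and efficacy.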

Assay [10] concerns the target Voltage-gated inwardly rectifying potassium channel KCNH2 (Homo sapiens) (UniProt Q12809). Nature of the assay: qHTS Assay for Small Molecule Inhibitors of the Human hERG Channel Activity (AID 588834; active means well fitted inhibition curve with a large enough effect;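 further: lower thallium flux fluorescence means stronger hERG block; nearly all actives have a fitted effect of over 50% in size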; further: potency means the concentration at half of the fitted maximal effect). The gist of the method:
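Measured: FluxOR fluorescence after thallium stimulation in U2OS cells transduced with hERG by baculovirus. Compounds pre-incubated around 10 min; medium Opti-MEM with 2% FCS. AC50 from Hill equation.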

Chain of Peroxisome proliferator-activated receptor gamma (Homo sapiens) (P37231 whole entry, looked up): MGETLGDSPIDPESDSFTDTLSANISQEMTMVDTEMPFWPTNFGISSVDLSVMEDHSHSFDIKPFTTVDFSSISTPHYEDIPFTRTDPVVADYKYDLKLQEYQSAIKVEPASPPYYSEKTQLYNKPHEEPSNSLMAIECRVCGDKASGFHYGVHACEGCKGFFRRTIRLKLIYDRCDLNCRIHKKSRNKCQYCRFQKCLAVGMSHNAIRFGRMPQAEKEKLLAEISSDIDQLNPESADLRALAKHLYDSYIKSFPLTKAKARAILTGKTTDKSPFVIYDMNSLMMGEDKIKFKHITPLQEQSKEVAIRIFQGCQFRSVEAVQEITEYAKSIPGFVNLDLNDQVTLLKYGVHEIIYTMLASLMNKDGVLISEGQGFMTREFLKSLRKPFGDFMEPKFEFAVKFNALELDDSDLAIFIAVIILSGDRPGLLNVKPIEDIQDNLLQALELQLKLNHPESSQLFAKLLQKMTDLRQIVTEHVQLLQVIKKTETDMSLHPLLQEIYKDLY
Chain of Vitamin D3 receptor (Homo sapiens) (P11473 whole entry, looked up): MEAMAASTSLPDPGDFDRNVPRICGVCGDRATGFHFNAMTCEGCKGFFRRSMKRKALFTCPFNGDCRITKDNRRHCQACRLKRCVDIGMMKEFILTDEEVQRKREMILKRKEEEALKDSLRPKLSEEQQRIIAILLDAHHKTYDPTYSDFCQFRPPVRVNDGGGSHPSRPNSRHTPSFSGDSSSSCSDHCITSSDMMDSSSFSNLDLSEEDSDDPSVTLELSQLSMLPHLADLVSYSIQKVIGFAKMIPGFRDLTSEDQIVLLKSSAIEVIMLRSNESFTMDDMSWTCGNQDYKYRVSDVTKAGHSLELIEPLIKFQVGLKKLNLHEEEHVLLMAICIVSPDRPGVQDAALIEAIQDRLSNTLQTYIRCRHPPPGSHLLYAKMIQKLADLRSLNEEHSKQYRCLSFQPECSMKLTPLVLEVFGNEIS
Chain of Thyroid hormone receptor beta (Homo sapiens) (P10828 whole entry, looked up): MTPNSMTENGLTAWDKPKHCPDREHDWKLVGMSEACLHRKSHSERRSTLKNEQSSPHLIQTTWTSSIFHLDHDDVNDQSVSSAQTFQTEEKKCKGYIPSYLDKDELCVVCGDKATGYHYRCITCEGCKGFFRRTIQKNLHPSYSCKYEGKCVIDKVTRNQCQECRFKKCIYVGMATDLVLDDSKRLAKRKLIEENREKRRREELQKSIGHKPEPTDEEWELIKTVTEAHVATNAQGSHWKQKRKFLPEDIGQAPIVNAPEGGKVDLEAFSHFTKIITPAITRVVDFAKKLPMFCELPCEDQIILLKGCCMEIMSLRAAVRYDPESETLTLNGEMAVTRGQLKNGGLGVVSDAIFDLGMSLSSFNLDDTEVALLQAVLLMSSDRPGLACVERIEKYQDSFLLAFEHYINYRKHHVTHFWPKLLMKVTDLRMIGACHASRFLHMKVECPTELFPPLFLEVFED
Chain of Retinoic acid receptor RXR-alpha (Homo sapiens) (P19793 whole entry, looked up): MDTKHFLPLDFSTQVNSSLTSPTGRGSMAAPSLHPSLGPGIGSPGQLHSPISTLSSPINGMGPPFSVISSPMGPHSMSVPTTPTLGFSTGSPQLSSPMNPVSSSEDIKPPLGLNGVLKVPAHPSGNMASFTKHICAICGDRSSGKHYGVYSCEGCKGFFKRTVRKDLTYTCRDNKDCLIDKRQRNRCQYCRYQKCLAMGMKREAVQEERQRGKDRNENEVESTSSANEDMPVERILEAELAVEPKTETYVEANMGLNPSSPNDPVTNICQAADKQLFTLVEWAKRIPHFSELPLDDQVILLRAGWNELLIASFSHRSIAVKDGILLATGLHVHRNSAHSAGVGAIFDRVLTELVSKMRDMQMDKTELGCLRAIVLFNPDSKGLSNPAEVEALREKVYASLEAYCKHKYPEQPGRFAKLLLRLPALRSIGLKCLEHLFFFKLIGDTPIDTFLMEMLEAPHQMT
Chain of Voltage-gated inwardly rectifying potassium channel KCNH2 (Homo sapiens) (Q12809 whole entry, looked up): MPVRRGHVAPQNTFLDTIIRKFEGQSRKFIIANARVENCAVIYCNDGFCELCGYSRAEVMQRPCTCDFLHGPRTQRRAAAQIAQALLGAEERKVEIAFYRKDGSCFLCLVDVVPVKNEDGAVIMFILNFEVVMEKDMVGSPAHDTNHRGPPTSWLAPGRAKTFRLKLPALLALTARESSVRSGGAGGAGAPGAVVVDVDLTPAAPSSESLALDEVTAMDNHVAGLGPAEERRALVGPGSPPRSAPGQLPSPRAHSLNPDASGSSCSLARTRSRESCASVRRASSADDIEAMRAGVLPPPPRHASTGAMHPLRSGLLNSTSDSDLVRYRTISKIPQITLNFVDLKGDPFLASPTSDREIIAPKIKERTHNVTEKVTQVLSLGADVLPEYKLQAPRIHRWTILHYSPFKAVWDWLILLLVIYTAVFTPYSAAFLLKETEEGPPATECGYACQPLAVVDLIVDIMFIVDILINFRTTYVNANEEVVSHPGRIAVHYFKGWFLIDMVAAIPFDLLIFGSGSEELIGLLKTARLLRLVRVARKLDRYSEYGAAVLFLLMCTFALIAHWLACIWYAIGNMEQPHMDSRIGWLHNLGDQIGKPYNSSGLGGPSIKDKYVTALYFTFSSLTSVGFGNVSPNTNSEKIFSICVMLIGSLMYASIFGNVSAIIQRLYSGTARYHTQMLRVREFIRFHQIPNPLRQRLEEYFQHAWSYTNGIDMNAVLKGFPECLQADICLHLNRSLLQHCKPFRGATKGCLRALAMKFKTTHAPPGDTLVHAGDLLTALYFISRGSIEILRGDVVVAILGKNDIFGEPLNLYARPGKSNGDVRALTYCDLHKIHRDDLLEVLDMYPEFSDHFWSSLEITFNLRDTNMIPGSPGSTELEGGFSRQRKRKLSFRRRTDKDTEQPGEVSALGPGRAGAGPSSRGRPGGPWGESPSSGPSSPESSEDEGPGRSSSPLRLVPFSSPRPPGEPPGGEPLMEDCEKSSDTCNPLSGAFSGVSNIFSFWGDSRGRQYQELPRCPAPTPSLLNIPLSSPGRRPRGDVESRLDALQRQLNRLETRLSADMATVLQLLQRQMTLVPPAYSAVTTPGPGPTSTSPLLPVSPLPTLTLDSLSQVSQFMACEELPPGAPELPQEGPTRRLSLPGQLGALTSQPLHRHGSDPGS

Turning to `C=CCC1=C(C)C(OC(=O)C2C(C=C(C)C)C2(C)C)CC1=O` (stereo unspecified), the result in assay [1], in assay [3] and in assay [6] was inactive. Also, the Potency result in assay [2] and in assay [5] was “inactive” in each case. The max response is -5.66% in assay [4]; -13.5% and -4.99% in assay [7]; -8.71% (inactive) and -26.3% (inactive) in [8]. For the same compound, the activity change % (negative = inhibition) in assay [9] was -24.8% (inactive) and -17.8% (inactive).

Regarding `O=C(O)C(Cl)Cl`, the outcome in assay [1] and in assay [6] was inactive. The Potency result in assay [2], in assay [5] and in [10] was “inactive” each time. Moreover, the max response is -16% and 3.52% in assay [4]; -11.2% and -3.76% in [7]; 4.75% (inactive) and -13.6% (inactive) in assay [8]. Besides, the activity change % (negative = inhibition) in assay [9] was 0.759% (inactive) and 14.6% (inactive).

As for `C1CCC(NC2CCCCC2)CC1`, the outcome in assay [1], in [3] and in [6] was inactive. Besides, the Potency entry in [2], in assay [5] and in assay [10] was “inactive” each time. For the same compound, the max response is -15% and -1.01% and -0.218% in assay [4]; -3.33% and -12% and -7.77% in [7]; 9.08% (inactive) and 2.51% (inactive) and 3.48% (inactive) in assay [8]. For the same compound, the activity change % (negative = inhibition) in [9] is -2.7% (inactive) and -4.6% (inactive) and 5.65% (inactive).

Take `Nc1ccc([N+](=O)[O-])cc1`: the outcome in [1], in assay [3] and in assay [6] was inactive. For the same compound, the max response was 6.91% in [4], 1.67% in assay [7] and -12.6% (inactive) in [8]. Besides, the Potency result in [5] and in assay [10] was “inactive” each time. In addition, the activity change % (negative = inhibition) in assay [9] is -27.9% (inactive).

As to `Nc1ccc(Cl)cc1N`, the outcome in assay [1], in assay [3] and in assay [6] was inactive. In addition, the max response is 13.9% in assay [4]; 11.5% and -1.67% in assay [7]; -1.75% (inactive) and 0.323% (inactive) in assay [8]. The Potency entry in [5] was “inactive”. Moreover, the activity change % (negative = inhibition) in [9] was -20.8% (inactive). Further, the Potency in [10] was 39.8 µM (active).

Take `CC(C)(C)C(O)C(Oc1ccc(Cl)cc1)n1cncn1` (stereo unspecified): the call in assay [1] and in assay [3] was inactive. Moreover, the Potency result in assay [2] is “inactive”. The max response in assay [7] was -12.3%; in assay [8], -0.566% (inactive). Further, in assay [9], the activity change % (negative = inhibition) was -8.05% (inactive).

As for `O=[N+]([O-])c1cc([N+](=O)[O-])c2ccccc2c1`, the compound was called inactive in [1], in assay [3] and in assay [6]. For the same compound, the Potency entry in assay [2] and in [5] was “inactive” in each case. For the same compound, the results for the max response in assay [4], in assay [7] and in assay [8] were -2.69%, -9.65% and 12.9% (inactive), respectively. The activity change % (negative = inhibition) in [9] was -11.2% (inactive).
